Compound activity deposited in PubChem BioAssay by National Center for Advancing Translational Sciences (NCATS).
Many of the other results were omitted from the sample, so hits are more common in it than they were.
LmPK inhibitor: qHTS Assay for Inhibitors of Leishmania Mexicana Pyruvate Kinase (LmPK). Q27686. actives 0.37% (n = 290,000). AID 1721, 2009. Potency, µM (doses to about 57.5 µM), for the others: at the top dose activity change, negative = inhibition, most hits filed as inhibitors. purified LmPK, Kinase-Glo ATP luminescence, 1 h; also: potency is read from the fitted curve at half-maximal effect; % is scaled to controls: 0 for no effect and ±100 for the full control effect
Target sequence (Q27686 whole entry, looked up): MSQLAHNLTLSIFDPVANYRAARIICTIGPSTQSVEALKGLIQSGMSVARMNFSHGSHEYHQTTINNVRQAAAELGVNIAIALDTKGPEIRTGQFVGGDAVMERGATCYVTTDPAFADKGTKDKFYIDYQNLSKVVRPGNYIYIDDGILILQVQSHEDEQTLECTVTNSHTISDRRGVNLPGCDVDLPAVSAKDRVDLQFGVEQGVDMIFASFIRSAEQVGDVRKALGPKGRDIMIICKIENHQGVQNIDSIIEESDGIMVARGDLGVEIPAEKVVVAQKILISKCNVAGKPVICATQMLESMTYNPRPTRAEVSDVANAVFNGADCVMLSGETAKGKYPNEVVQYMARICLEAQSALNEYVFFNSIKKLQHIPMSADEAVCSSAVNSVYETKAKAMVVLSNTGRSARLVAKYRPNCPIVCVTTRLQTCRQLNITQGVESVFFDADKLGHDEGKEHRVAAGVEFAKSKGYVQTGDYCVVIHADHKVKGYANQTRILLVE
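Screened at intermediate enzyme activity to detect both inhibitors and activators: LmPK at 0.1 nM, with a 0.5 nM enzyme column as activation reference. PEP 0.5 mM, ADP 0.1 mM; ATP detected by luminescence after 1 h.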
TbPYK inhibitor: qHTS of Trypanosoma Brucei Inhibitors. pyruvate kinase (Trypanosoma brucei), Q57TT1. actives 0.12% (n = 410,000). Potency, µM (top dose mostly 76.8 µM), for inactives: at the top dose activity, negative = inhibition, most hits filed as inhibitors. TbPYK enzyme, Kinase-Glo Plus ATP luminescence, 45 min; also: potency is read from the fitted curve at half-maximal effect; % is scaled to controls: 0 for no effect and ±100 for the full control effect; nearly all actives have a fitted effect of over 50% in size
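ADP (130 uM final) triggers the TbPYK reaction after compound addition; incubation is 45 min at room temperature. Kinase-Glo Plus is then added and luminescence imaged. Normalized data are fitted to concentration-effect curves.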
RE007 growth inh: qHTS Assay for Inhibitors of the HIV-1 protein Vpr | Potency, µM (titrated, usually from 92.2 µM), for inactives: at the top dose activity change, negative = less growth, hits mostly inhibitors | S. pombe RE007 Vpr strain, BacTiter-Glo ATP luminescence, 24 h | actives 0.21% (n = 360,000); active = well fitted falling curve with a large enough effect; inconclusive = small, poorly fitted or top-dose-only effect; inactive = no such curve, though single readings can be large or run the other way; also: potency is read from the fitted curve at half-maximal effect; % is scaled to controls: 0 for no effect and ±100 for the full control effect; nearly all actives have a fitted effect of over 50% in size
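Fission yeast strain RE007, carrying one chromosomally integrated HIV-1 vpr copy, was seeded at OD 0.01 in PMG+AL medium with 23 nL pinned compound. After 24 h at 30 °C and 99% humidity, viability was read by BacTiter-Glo luminescence.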
Cycloheximide cs: Cycloheximide Counterscreen for Small Molecule Inhibitors of Shiga Toxin; actives 12% (n = 300,000); cell reporter, cycloheximide protein synthesis inhibition counterscreen; max response, %; in the data active = max response mostly above about 13%, no sharp cut-off; inactive = mostly below about 14%; also: read at 38.3 µM for the half of the compounds with a filed dose; 0% is about no effect
Giardia FBPA inh: qHTS Assay for Inhibitors of Fructose-1,6-bisphosphate Aldolase from Giardia Lamblia | Potency, µM (titrated, usually from 59.6 µM), for inactives: at the top dose activity, negative = inhibition, actives largely listed as inhibitors | A8B2U2 | purified Giardia FBPA | actives 0.71% (n = 290,000) | AID 2451, 2010; also: potency is read from the fitted curve at half-maximal effect; % is scaled to controls: 0 for no effect and ±100 for the full control effect; nearly all actives have a fitted effect of over 55% in size
Target sequence (A8B2U2 whole entry, looked up): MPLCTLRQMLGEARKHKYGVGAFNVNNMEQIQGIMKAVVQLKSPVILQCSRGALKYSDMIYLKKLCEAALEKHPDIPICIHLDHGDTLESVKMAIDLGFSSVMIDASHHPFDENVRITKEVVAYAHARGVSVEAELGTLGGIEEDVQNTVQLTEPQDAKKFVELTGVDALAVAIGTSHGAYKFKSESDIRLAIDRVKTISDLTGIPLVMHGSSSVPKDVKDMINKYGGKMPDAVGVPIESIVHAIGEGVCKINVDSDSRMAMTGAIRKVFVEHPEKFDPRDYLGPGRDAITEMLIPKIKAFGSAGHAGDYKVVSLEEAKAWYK
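Giardia FBPA (40 nM reagent) was preincubated 10 min at RT with compound (up to 57.5 uM final), then substrate plus GAPDH/TPI/NAD/arsenate coupling system with diaphorase/resazurin was added; resorufin fluorescence (525/598 nm) was read after 20 min.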
Shiga inhibitor: A qHTS for Small Molecule Inhibitors of Shiga Toxin | Vero cells, Shiga toxin protein synthesis inhibition reporter | inhibition, % at 38.7 µM | actives 9.2% (n = 290,000); in the data active = inhibition mostly above about 28%, no sharp cut-off; inactive = mostly below about 43%; also: 0% is about no effect
* hit, by the source's call; ? = inconclusive; . = no result given; [ ] = remark or other dose. Unless noted, calls follow the shape of the dose curve; as a rule, active = well fitted curve in the direction sought with a large enough effect; inconclusive = small, poorly fitted or top-dose-only effect, or another doubt; inactive = no such curve, though single readings can be large; an effect the other way counts as inactive or inconclusive.

SMILES | LmPK inhibitor | TbPYK inhibitor | RE007 growth inh | Cycloheximide cs | Giardia FBPA inh | Shiga inhibitor
Cc1ccc(N2C(=O)C3CCCN3C2=S)cc1C (centres undefined) | -6.5% | 15.6% | 1.9% | 15.9* | -0.7% | 28.2
O=C(CCS(=O)(=O)c1ccccc1)NC12CC3CC(CC(C3)C1)C2 | 6.4% | 0.0% | 2.8% | 25.2* | 7.6% | 48.3
CCOC(=O)N1C2=NC(C(=O)OC)=C(C(=O)OC)[C@@H]3N(C)c4ccccc4[C@]23C[C@H]1C(=O)OC | -7.0%[11.5 µM] | 4.3% | 4.3% | 22.6* | 8.5%[12.9 µM] | -1.2
CC(C)(C)NCC(O)COc1ccc(NC(=O)NC2CCCCC2)cc1 (centres undefined) | . | 1.5% | . | . | . | .
CC1(C)CCC(c2ccc(Cl)cc2)=C(CN2CCN(c3ccc(C(=O)NS(=O)(=O)c4ccc(N[C@H](CCN5CCOCC5)CSc5ccccc5)c(S(=O)(=O)C(F)(F)F)c4)cc3)CC2)C1 | . | 0.0% | . | . | . | .
CCn1c(SCc2nc3ccccc3s2)nnc1-c1ccccc1 | -1.4% | 3.3% | 3.8% | 28.1* | -8.1% | 61.2*
COc1cccc(NC(=O)c2cnc[nH]2)c1 | -3.6% | 1.1% | -8.2% | 33.4* | 3.7% | 40.8*
COc1ccc(C(=O)Cc2nnc(C)s2)cc1 | -8.1% | 3.9% | -5.2% | 48.4* | -23.6% | 105.4*
COc1cc(CCN2C(=O)N[C@@H](c3ccccc3)C(C(C)=O)=C2C)cc(OC)c1OC | . | . | . | . | 5.4% | .
O=C(CSc1nc2ccccc2[nH]1)Nc1c(F)c(F)c(F)c(F)c1F | 0.7% | -2.4% | 6.3% | 10.7 | 9.9% | 0.6
Clc1ccccc1CNc1ncnc2nc[nH]c12 | -2.0% | 1.5% | 15.0% | 4.4 | 0.6% | 10.5
COc1ccccc1-c1c(C)nn2c(N)c(-c3ccccc3)cnc12 | 3.4% | 5.3% | 3.0% | 38.8* | -0.1% | 66.8*
COC(=O)c1cn[nH]c1NC(=S)Nc1ccccc1C | -1.6% | -14.7% | 7.0% | 44.7* | -6.3% | 92.1*
O=c1c2ccccc2nc(-c2ccc(Cl)cc2)n1CCCOc1ccccc1F | . | -16.0% | . | . | . | .
COCc1nn2c(N)c(-c3ccccc3)cnc2c1-c1ccccc1 | 0.2% | -0.6% | 8.5% | 37.7* | 1.5% | 32.9*
CC1CCN(c2csc3ccc(F)cc3c2=O)CC1 | . | 0.6% | . | . | . | .
CN(C)c1ccc(NC(=O)/C=C/c2c(Cl)cccc2Cl)cc1 | 0.3% | -9.9% | -12.8% | 40.7* | -1.2% | 58.6*
O=C(CSc1nnc(-c2c[nH]c3ccccc23)o1)N1CCCCC1 | -0.6% | 2.6% | 3.7% | 25.8* | -3.4% | 69.7*
Cc1nc(-c2ccc(S(=O)(=O)Oc3ccccc3Cl)s2)cs1 | -3.8% | 2.1% | 3.2% | 26.0* | -11.1% | 33.3*
Cc1ccc(C(=O)NNC(=O)c2ccccc2)cc1S(=O)(=O)N1CCCCC1 | . | -2.7% | -9.0% | . | . | .
Cc1cccc(CSc2ncc(CO)n2Cc2ccc(F)cc2)c1 | . | -0.6% | . | . | . | .
COc1ccc(C(=O)CN2C(=O)c3ccccc3C2=O)cc1 | -0.2% | -1.4% | 2.9% | 30.2* | -1.0% | 57.6*
Oc1ccc(/C=N/Nc2ncnc3nc[nH]c23)cc1 | -28.6% | -25.7% | 4.4% | 34.6* | -5.7% | 59.8
COc1ccc(C(=O)CC(=O)c2ccc(OC)cc2)cc1 | -8.4% | -6.0% | 1.8% | 25.7* | 1.9% | 33.3
COc1ccc(NC(=O)C(=O)NCC(c2cccnc2)N2CCc3ccccc3C2)cc1 (centres undefined) | . | 1.3% | . | . | . | .
SMILES | LmPK inhibitor | TbPYK inhibitor | RE007 growth inh | Cycloheximide cs | Giardia FBPA inh | Shiga inhibitor
Cn1c(CNC(=O)CSc2nc(-c3ccccc3F)nc3cc(=O)[nH]n23)nc2ccccc21 | . | -8.0% | . | . | . | .
O=C(CN1c2ccc(Br)cc2-c2ccccc2S1(=O)=O)N1CCCCC1 | . | -2.9% | . | . | . | .
Cc1ccc(-n2cc(CNCCN3CCOC3=O)c(-c3cccc(C)c3)n2)cc1 | 0.4% | 10.3% | -4.9% | 15.9* | 1.6% | 54.3*
COc1ccc(O)c(C(=O)CC(=O)c2ccncc2)c1 | . | 0.4% | -10.3% | . | . | .
CCOC(=O)c1cc2c(nc1N)CC(C)(CC)OC2 (centres undefined) | 12.1% | -8.7% | 4.6% | 48.6* | 4.3% | 116.5*
Cc1ccc(-n2nnnc2SCc2nnc(-c3ccccc3Br)o2)c(C)c1 | 0.2% | -2.3% | 10.5% | -0.7 | 5.7% | -9.7
CC(C)(O)C(=O)NN(Cc1ccccc1)c1ccccc1 | -2.9% | 2.9% | 1.7% | 27.7* | -2.9% | 33.3*
COc1ccc2oc(=O)c(-c3nc4ccccc4o3)cc2c1 | -10.5% | 7.5% | -21.5% | 25.0* | 0.0% | 66.4*
CCn1c(SCC(=O)c2ccc(O)c(O)c2)nnc1-c1ccc(C)cc1 | 4.9% | -13.5% | -18.2% | 0.5 | ? | -6.3
O=C(O)c1cccc(NC(=S)NC(=O)c2cccc(OCc3ccccc3)c2)c1 | -0.7% | 1.4% | 10.9% | 14.4* | -11.0% | 38.5*
CCOC(=O)c1snc2c(=O)[nH]cnc12 | 2.4% | 2.7% | 2.0% | -4.2 | -5.9% | -6.4
COc1ccc(C(=O)NCC(=O)c2ccccc2)cc1 | 0.2% | -8.2% | 9.9% | 36.4* | 12.4% | .
COCc1nn2c(N)c(C#N)cnc2c1-c1ccccc1 | 5.9% | 10.7% | 25.3% | -1.1 | 0.8% | -4.5
COC(=O)C1=C(C(=O)OC)[C@@H]2N(Cc3ccccc3)c3ccccc3[C@@]23C[C@@H](C(=O)OC)N(S(=O)(=O)c2ccc([N+](=O)[O-])cc2)C3=N1 | -8.3%[11.5 µM] | . | . | . | 2.8%[12.9 µM] | .
O=[N+]([O-])c1csc2ccccc12 | . | -3.4% | -2.8% | . | . | .
COC(=O)CC1C(=O)NCCN1Cc1cn(-c2ccc(C)cc2)nc1-c1cccc(C)c1 (centres undefined) | 1.6% | 1.2% | 7.2% | 19.9* | ? | 45.5*
COc1ccc(C(=O)Nc2cccnc2)cc1OC | -11.2% | 3.8% | -3.9% | 13.1* | -5.5% | 22.6
COc1ccc(C2C(C(=O)c3ccco3)=C(O)C(=O)N2c2nnc(C)s2)cc1OC (centres undefined) | -0.2% | -10.8% | -8.2% | -1.3 | -12.1% | 5.8
COc1ccc(C(=O)C[n+]2cccc3cc(OC)ccc32)cc1 | -0.3% | -6.4% | -3.9% | 2.8 | 5.0% | -8.2
O=C(COc1ccc2c(c1)OCO2)Nc1ccc(Cl)cn1 | -2.1% | -10.4% | 71.7% | 50.6* | -1.6% | 69.2*
COc1ccc(N2CCN(C(=O)COc3ccc4ccccc4c3)CC2)cc1 | 5.6% | -3.1% | -8.8% | -1.4 | -17.7% | -5.0
CC1=CN2C(=N)/C(=C/c3ccc([N+](=O)[O-])o3)C(=O)N=C2S1 | -1.7% | -30.1% | 31.6µM* | 13.1 | ? | 18.3
Cc1noc(C)c1CSCC(=O)Nc1nc2ccccc2s1 | -6.4% | 1.3% | -14.4% | 21.0* | . | 7.8
Cc1nc(NCCc2ccccc2)sc1C(=O)N(C)C | 0.0% | -5.9% | -8.3% | 36.5* | -3.8% | 57.6*
